Measured values published in the antibiotic and cytotoxicity screens of Wong et al. (2023).
Out of some 39,000 compounds screened, about 3,300 (8.5%) were called active. Shown is part of a subset that was picked to be rich in actives.

system: HepG2; test: cytotoxicity call (relative viability < 0.9); conditions: 10 µM

Row | Structure (SMILES) | cytotoxicity call
1 | C[C@@H]1CN([C@@H](C)CO)C(=O)c2cc(NC(=O)Nc3ccccc3)ccc2O[C@@H]1CN(C)Cc1ccc(Oc2ccccc2)cc1 | active
2 | COc1ccc([C@H]2CNCCN2)cc1 | inactive
3 | CC[C@@]1(C)N[C@H](C(=O)O)CS1 | inactive
4 | C[C@H]1CN([C@@H](C)CO)C(=O)Cc2cc(NC(=O)CCCCCC(=O)Nc3ccccc3N)ccc2O[C@H]1CN(C)Cc1ccc(Oc2ccccc2)cc1 | inactive
5 | OC[C@@H]1CC[C@@H]2O[C@H](CCc3ccc(C#CCc4ccccc4)cc3)[C@@H](n3cc(-c4ccccc4)nn3)C[C@@H]2O1 | inactive
6 | O=C1c2ccccc2[C@@]2(Cc3ccccc3N(C3CC3)C2=O)[C@H](c2ccc(CO)cc2)N1Cc1ccccc1Cl | inactive
7 | C[C@H](C(=O)N(C)C[C@@H]1OCc2ccccc2-c2c(n(C)c3ccccc23)C(=O)N([C@H](C)CO)C[C@H]1C)c1ccccc1 | inactive
8 | COc1ccc(NC(=O)Nc2ccc3c(c2)C(=O)N([C@@H](C)CO)C[C@H](C)[C@H](CN(C)S(=O)(=O)c2ccc(C)cc2)OCCCC[C@H](C)O3)cc1 | active
9 | Cc1ccc2c(c1)c1nc3ccccc3nc1n2Cc1ccccc1 | inactive
10 | N[C@H](C(=O)O)[C@H](O)c1ccc(O)c(O)c1 | inactive
11 | O=C(O)CN1CCCCC1=O | inactive
12 | C[C@@H]1CN([C@@H](C)CO)C(=O)c2c(c3ccccc3n2C)-c2ccccc2CO[C@@H]1CN(C)Cc1ccc(Cl)c(Cl)c1 | inactive
13 | C[C@H]1CCCCO[C@@H](CN(C)C(=O)C2CCCCC2)[C@@H](C)CN([C@@H](C)CO)C(=O)c2cc(NC(=O)Nc3ccc(F)cc3)ccc2O1 | active
14 | C[C@H](CO)N1C[C@H](C)[C@@H](CN(C)Cc2ccc(Cl)c(Cl)c2)Oc2ccc(NC(=O)Cn3cnnn3)cc2C1=O | inactive
15 | Cc1noc(C)c1NC(=O)Nc1ccc2c(c1)C(=O)N([C@@H](C)CO)C[C@H](C)[C@@H](CN(C)Cc1ccc(Cl)c(Cl)c1)OCCCC[C@@H](C)O2 | active
16 | C[C@H]1CN([C@@H](C)CO)C(=O)c2cc(NS(=O)(=O)c3ccc(F)cc3)ccc2O[C@H]1CN(C)Cc1ccc(Cl)c(Cl)c1 | inactive
17 | C[C@@H]1CN([C@@H](C)CO)C(=O)c2cccc(NC(=O)Nc3ccc(C(F)(F)F)cc3)c2O[C@@H]1CN(C)C(=O)Nc1cccc2ccccc12 | active
18 | COc1ccc(C(=O)CCC(=O)O)c2ccccc12 | active
19 | C[C@@](Cc1ccc(O)c(O)c1)(NN)C(=O)O | active
20 | O=C(C[C@@H]1C[C@@H]2c3cc(NC(=O)c4ccc5c(c4)OCO5)ccc3O[C@@H]2[C@H](CO)O1)NCc1ccc(Oc2ccccc2)cc1 | active

Row | Structure (SMILES) | cytotoxicity call
21 | C[C@@H]1CN([C@@H](C)CO)C(=O)c2cc(NC(=O)Nc3cccc4ccccc34)ccc2O[C@H]1CN(C)Cc1ccncc1 | inactive
22 | C[C@H](CO)N1C[C@H](C)[C@@H](CN(C)Cc2ccccn2)Oc2ncc(C#Cc3cccc(F)c3)cc2C1=O | inactive
23 | C[C@H](CO)N1C[C@H](C)[C@@H](CN(C)C(=O)Cc2ccccc2)OCCCC[C@H](C)Oc2ccc(NC(=O)NC3CCCCC3)cc2C1=O | inactive
24 | C[C@H](c1cccnc1)N(C(=O)Nc1ccccc1)C1CCCCC1 | active
25 | CO[C@@H]1CN(C)C(=O)c2ccc(NC(=O)C3CC3)cc2OC[C@@H](C)N(C(=O)C2CCOCC2)C[C@H]1C | inactive
26 | CCOc1cc(OCC)cc(C(=O)N[C@@H](Cc2ccc(-n3cc(CCC(=O)NO)nn3)cc2)C(=O)OC)c1 | inactive
27 | C[C@@H]1CN([C@H](C)CO)C(=O)Cc2cc(NS(=O)(=O)c3ccc(Cl)cc3)ccc2O[C@H]1CN(C)Cc1ccc(-c2ccccc2)cc1 | inactive
28 | C[C@@H]1CCCCO[C@@H](CN(C)C(=O)Nc2cccc3ccccc23)[C@H](C)CN([C@H](C)CO)C(=O)c2cc(NS(=O)(=O)c3ccc(F)cc3)ccc2O1 | active
29 | C[C@@H]1CN([C@H](C)CO)C(=O)c2cccc(NC(=O)NC3CCCCC3)c2O[C@@H]1CN(C)Cc1ccc(Cl)c(Cl)c1 | inactive
30 | O=C(O)C=CC=Cc1ccccc1 | inactive
31 | C[C@H](CO)N1C[C@H](C)[C@H](CN(C)Cc2ccc(C(F)(F)F)cc2)OCc2ccccc2-c2ccccc2C1=O | inactive
32 | C[C@H](CO)N1C[C@H](C)[C@@H](CN(C)Cc2ccc3c(c2)OCO3)OCc2ccccc2-c2c(n(C)c3ccccc23)C1=O | inactive
33 | CN(C)Cc1cn(CC[C@H]2CC[C@@H](NS(=O)(=O)c3ccccc3)[C@@H](CO)O2)nn1 | inactive
34 | C[C@H]1CN([C@@H](C)CO)C(=O)c2cccc(NC(=O)c3ccc(-c4nccs4)cc3)c2O[C@H]1CN(C)S(=O)(=O)c1ccc(Cl)cc1 | inactive
35 | O=C(NCc1nc2ccccc2[nH]1)C1=C[C@H](c2ccc(C(F)(F)F)cc2)C[C@H](OCc2ccc(CO)cc2)O1 | inactive
36 | CCCN1C[C@H](C)[C@H](OC)CN(C)C(=O)c2ccc(NS(=O)(=O)c3cn(C)cn3)cc2OC[C@@H]1C | inactive
37 | Cc1ccc(S(=O)(=O)Nc2ccc3c(c2)CC(=O)N([C@@H](C)CO)C[C@@H](C)[C@@H](CN(C)S(=O)(=O)c2cn(C)cn2)O3)cc1 | inactive
38 | Cc1ccc(S(=O)(=O)N(C)C[C@@H]2OCCCC[C@H](C)Oc3ccc(NC(=O)NC4CCCCC4)cc3C(=O)N([C@H](C)CO)C[C@@H]2C)cc1 | inactive
39 | O=C(C[C@@H]1CC[C@H]2[C@@H](COC[C@@H](O)CN2S(=O)(=O)c2ccc(Cl)cc2)O1)N[C@H]1CCN(Cc2ccccc2)C1 | inactive
40 | CCOC(=O)c1cccc(N)c1.CS(=O)(=O)O | inactive
